Whole data set: some 33,000 sequences, median “e-score” near -0.05, cut for the highest 2% near 0.38. This is one part of a sample in which the highest values are shown more often than they occur.
molecular target: T1, SIX1-Q177R homeodomain (human, UniProt Q15475 108-198, Q177R); assay: universal protein binding microarray; Universal all-10-mer PBM (8x60K, AMADID 030236), 300 nM GST-tagged protein, Alexa Fluor 488 anti-GST; buffer, salt, pH and temperature not stated (as in Berger); high values mean tight binding; details: protein: ivt; tags: N-terminal GST; dsDNA, one strand shown
T1 sequence: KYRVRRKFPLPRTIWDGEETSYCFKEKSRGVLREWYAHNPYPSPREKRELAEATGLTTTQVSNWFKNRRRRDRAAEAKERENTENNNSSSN
Summary of the method: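 GST-tagged homeodomains were made by in vitro transcription/translation and quantified by anti-GST western blot against a recombinant GST standard curve. They were applied in duplicate at 300 nM final concentration to universal 'all 10-mer' protein binding microarrays (8×60K format). Binding was quantified as 8-mer E-scores with the Universal PBM Analysis Suite.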

Sequence | binding signal [E-score]
ACGGTCTC | 0.153 ± 0.00373
CACTCCTG | 0.335 ± 0.0105
CTATTACA | 0.215 ± 0.023
ACCCGGAA | 0.272 ± 0.0105
CACGAAAC | 0.152 ± 0.0288
AGCACCCG | 0.262 ± 0.00343
GAGTGTAC | 0.419 ± 0.00767
GCCGACAC | 0.422 ± 0.0235
TCAGAACA | 0.228 ± 0.00667
CCGTACAC | 0.418 ± 0.00993
TCCTAGGA | 0.22 ± 0.0107
AGCAACAC | 0.361 ± 0.00441
CCTATCAC | 0.173 ± 0.0477
ACCTGACA | 0.228 ± 0.0625
GAGGGGAC | 0.2 ± 0.0143
CAGTGTTA | 0.402 ± 0.00939
ATTTGACA | 0.216 ± 0.00896
CACAACTG | 0.1786 ± 0.00129
GTTACACA | 0.267 ± 0.0166
ACCACACC | 0.407 ± 0.0186
GCACAACA | 0.156 ± 0.0323
ACACGCAA | 0.3952 ± 0.00317

Sequence | binding signal [E-score]
AGATACCC | 0.278 ± 0.0188
ACTGGGTG | 0.319 ± 0.0299
ACACGCGT | 0.402 ± 0.0109
ATCCGATC | 0.213 ± 0.0309
CACGCGCA | 0.212 ± 0.0332
GACACGCC | 0.4444 ± 0.00225
CCAACAAC | 0.211 ± 0.0163
GGGTTCAC | 0.184 ± 0.0552
AGCACCAT | 0.16 ± 0.0114
ACACCCGG | 0.4824 ± 0.0027
AGGGGTCC | 0.178 ± 0.00987
AGCACGGG | 0.155 ± 0.00564
CCAGTGTC | 0.431 ± 0.00754
CCCGGCCC | 0.167 ± 0.00402
CCGCAAGG | 0.15 ± 0.00344
CACAACAC | 0.38 ± 0.0127
AGGGATAC | 0.165 ± 0.0372
CTACACTC | 0.412 ± 0.0145
GTGTGAAC | 0.362 ± 0.00749
ATACCACC | 0.25 ± 0.00441
ATTACACA | 0.291 ± 0.00197
CACGCTGC | 0.293 ± 0.00561

Sequence | binding signal [E-score]
TGTTGAAA | 0.219 ± 0.0411
AGTGTGTG | 0.197 ± 0.0254
CACGGGAG | 0.17 ± 0.0204
TAACACGA | 0.399 ± 0.00944
GGTGTGAC | 0.435 ± 0.0199
CACCCGGG | 0.327 ± 0.0154
CTGAACAC | 0.4224 ± 0.00137
ACGATCCG | 0.232 ± 0.0258
GCACCGGA | 0.162 ± 0.0479
CACCCACG | 0.275 ± 0.0113
GTCACCGA | 0.175 ± 0.0101
ACTCACAC | 0.3 ± 0.0164
ACCCAGAA | 0.179 ± 0.00761
GTATGGTA | 0.159 ± 0.00206
CACCCCGG | 0.338 ± 0.0167
ACGCCGTG | 0.185 ± 0.00332
CCAACTAC | 0.151 ± 0.00402
CACCTCGG | 0.269 ± 0.00615
ACGACACG | 0.426 ± 0.0132
ACACGCCT | 0.416 ± 0.0145
ACCCGCCG | 0.258 ± 0.00942
ATCCCCCG | 0.266 ± 0.0176

Sequence | binding signal [E-score]
CGGGTAAA | 0.194 ± 0.0165
CTGACACA | 0.297 ± 0.0288
GGGGAGTA | 0.256 ± 0.0126
ACCTCGGG | 0.273 ± 0.0151
AGGGATCG | 0.216 ± 0.00653
ACCTCACG | 0.153 ± 0.0322
CCACCCCA | 0.267 ± 0.0424
CTGGAAAC | 0.178 ± 0.0277
AAGAGTTA | 0.172 ± 0.0103
ACACCCTG | 0.4727 ± 0.000955
ACACCCTC | 0.4743 ± 0.00338
GCGTGTCC | 0.412 ± 0.0188
CACTACGA | 0.191 ± 0.00718
ATTCGGGG | 0.1763 ± 0.00138
CTTCACAC | 0.278 ± 0.0221
ACCCGCCT | 0.206 ± 0.00671
TACTGACA | 0.22 ± 0.0513
AGTAACCC | 0.201 ± 0.0162
AAGGGTAT | 0.262 ± 0.0281
ATGAGGGG | 0.195 ± 0.0319
CCAGTGTA | 0.43 ± 0.0046
CCCCAATA | 0.153 ± 0.00289

Sequence | binding signal [E-score]
AAGCGGTG | 0.214 ± 0.0624
ACACTCAA | 0.39 ± 0.0152
CGGGGTGA | 0.166 ± 0.0603
ACCTCACA | 0.244 ± 0.00679
ACACACCC | 0.39 ± 0.0201
CCCCGTGC | 0.244 ± 0.0265
AGTACCCA | 0.175 ± 0.0132
CGGGGTAC | 0.224 ± 0.0106
TAGCGACA | 0.172 ± 0.00519
CCGTTGAC | 0.16 ± 0.0161
CGCTTACA | 0.196 ± 0.0288
AATGCACC | 0.162 ± 0.026
CCCCATGC | 0.201 ± 0.0118
CTTACACC | 0.478 ± 0.00815
CGATAACA | 0.232 ± 0.018
ACCGGAGG | 0.183 ± 0.0608
GATCCACA | 0.157 ± 0.00291
ACACATAA | 0.18 ± 0.0275
ATGGGTGC | 0.154 ± 0.0381
GACAGGGC | 0.162 ± 0.0431
AAGACACT | 0.3744 ± 0.00267
ACTCGGGC | 0.161 ± 0.036

Source: publication PMC10668032, “Altered binding affinity of SIX1-Q177R correlates with enhanced WNT5A and WNT pathway effector expression in Wilms tumor”
